# From PubChem BioAssay AID1259373 (The Scripps Research Institute Molecular Screening Center, 2018)
# The other results are listed elsewhere or left out. Unmarked numbers belong to inactive results. No rule for the calls is given here.
# Assay: signal-interfering artefacts in bead proximity readout – biochemical, AlphaScreen, HTS, counter-screen, dose response (AID 1259373)
# Conditions: AlphaScreen optical interference counterscreen, cell-free
compound,measurement,value
CCOC(=O)C1C2NC(=S)N(CC)C1(C)Oc1ccc(Cl)cc12 (stereo unspecified),IC50,> 8.6 µM
